We go through 18 compounds from PubChem BioAssay (Tox21).

A short description of experiment [1]: qHTS assay for identifying genotoxic compounds that show differential cytotoxicity against isogenic chicken DT40 cell lines with known DNA damage response pathways - wild type cell line (AID 743012). Also: nearly all actives have a fitted effect of over 60% in size. Also: potency is read from the fitted curve at half-maximal effect. The procedure, abridged:
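Endpoint: CellTiter-Glo luminescence, 30 min RT. Cells: wild type DT40, 300/well. Exposure: compounds in DMSO, 40 h, 37 C/5% CO2, after ~0.5 h pre-incubation.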

Experiment [2] in a line: qHTS assay for identifying genotoxic compounds that show differential cytotoxicity against isogenic chicken DT40 cell lines with known DNA damage response pathways - Rad54/Ku70 mutant cell line (AID 743015). Also: nearly all actives have a fitted effect of over 60% in size. Also: potency is read from the fitted curve at half-maximal effect.
For experiment [3], the target named is Androgen receptor (Homo sapiens) (UniProt P10275). Briefly: qHTS assay to identify small molecule agonists of the androgen receptor (AR) signaling pathway (AID 743036; active = well fitted activation curve with a large enough effect in the signal ratio in the repeat runs, with a control signal flat, not every such curve was filed as active; the % refers to the signal ratio). The essentials: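 AR-UAS-bla HEK293 cells, plated 4 h before dosing, were treated with compound for 16 h at 37C. beta-Lactamase reporter read after 2 h with LiveBLAzer B/G FRET substrate at room temperature.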
On the technique in general: In qHTS, concentration-response curves come from the screen itself.

The target is the same in experiment [4]. As to the kind of experiment: qHTS assay to identify small molecule agonists of the androgen receptor (AR) signaling pathway using the MDA cell line (AID 743040; also: nearly all actives have a fitted effect of over 20% in size). The procedure, abridged: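 Testing was done with the MDA-kb2 AR-luc line, a human breast carcinoma stably transfected with MMTV-luciferase containing AR and GR response elements. Cells were exposed 16 h at 37C before ONE-Glo luminescence detection.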

Experiment [5] is described as follows: qHTS assay to identify small molecule antagonists of the androgen receptor (AR) signaling pathway using the MDA cell line - cell viability counter screen (AID 743041; also: nearly all actives have a fitted effect of over 45% in size; also: potency is read from the fitted curve at half-maximal effect). The essentials:
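Compound exposure lasted 16 h at 37C in MDA-kb2 AR-luc cells stimulated with R1881. Protease-based CellTiter-Fluor reagent was applied for the final 30 min and fluorescence measured.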

The target of experiment [6] is Androgen receptor (Homo sapiens) (UniProt P10275). As to the kind of experiment: qHTS assay to identify small molecule antagonists of the androgen receptor (AR) signaling pathway using the MDA cell line (AID 743042; also: potency is read from the fitted curve at half-maximal effect; nearly all actives have a fitted effect of over 55% in size). The essentials: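 MDA-kb2 breast carcinoma cells carrying MMTV-luciferase (AR/GR responsive) were co-treated with compounds and the agonist R1881 for 16 h at 37C. Inhibition read as ONE-Glo luminescence; CellTiter-Fluor fluorescence measured in parallel for cytotoxicity.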

Experiment [7] in a line: qHTS assay to identify small molecule antagonists of the thyroid receptor (TR) signaling pathway - cell viability counter screen (AID 743064). Also: nearly all actives have a fitted effect of over 50% in size. Also: potency is read from the fitted curve at half-maximal effect. The procedure, abridged:
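GH3.TRE-Luc rat pituitary cells dosed after 4 hr plating, co-stimulated with T3 at 1 nM final, incubated 23.5 h at 37 C. Viability measured in the same wells by CellTiter-Fluor fluorescence after 30 min further at 37 C.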

The nature of experiment [8]: qHTS assay to identify small molecule antagonists of the glucocorticoid receptor (GR) signaling pathway - cell viability counter screen (AID 720693). Also: nearly all actives have a fitted effect of over 55% in size.
The nature of experiment [9]: qHTS assay to identify small molecule antagonists of the androgen receptor (AR) signaling pathway - cell viability counter screen (AID 743033; also: nearly all actives have a fitted effect of over 45% in size; also: potency is read from the fitted curve at half-maximal effect).
Experiment [10] can be described thus: qHTS assay for identifying genotoxic compounds that show differential cytotoxicity against isogenic chicken DT40 cell lines with known DNA damage response pathways - Rev3 mutant cell line (AID 743014). Also: nearly all actives have a fitted effect of over 55% in size. Also: potency is read from the fitted curve at half-maximal effect.

Where “and” joins values, the source holds several entries; their conditions need not be identical. Equal values may be shown once. Records with an inconclusive call do not appear. The source holds several records for some structures; these can differ, active in one and inactive in another. Calls of active or inactive are those of the source. Unless noted, calls follow the shape of the dose curve; as a rule, active = well fitted curve in the direction sought with a large enough effect in the repeat runs; inconclusive = weak or mixed curves; inactive = no such curve, though single readings can be large; an effect the other way counts as inactive or inconclusive.

Androgen receptor (Homo sapiens), sequence (P10275 whole entry, looked up): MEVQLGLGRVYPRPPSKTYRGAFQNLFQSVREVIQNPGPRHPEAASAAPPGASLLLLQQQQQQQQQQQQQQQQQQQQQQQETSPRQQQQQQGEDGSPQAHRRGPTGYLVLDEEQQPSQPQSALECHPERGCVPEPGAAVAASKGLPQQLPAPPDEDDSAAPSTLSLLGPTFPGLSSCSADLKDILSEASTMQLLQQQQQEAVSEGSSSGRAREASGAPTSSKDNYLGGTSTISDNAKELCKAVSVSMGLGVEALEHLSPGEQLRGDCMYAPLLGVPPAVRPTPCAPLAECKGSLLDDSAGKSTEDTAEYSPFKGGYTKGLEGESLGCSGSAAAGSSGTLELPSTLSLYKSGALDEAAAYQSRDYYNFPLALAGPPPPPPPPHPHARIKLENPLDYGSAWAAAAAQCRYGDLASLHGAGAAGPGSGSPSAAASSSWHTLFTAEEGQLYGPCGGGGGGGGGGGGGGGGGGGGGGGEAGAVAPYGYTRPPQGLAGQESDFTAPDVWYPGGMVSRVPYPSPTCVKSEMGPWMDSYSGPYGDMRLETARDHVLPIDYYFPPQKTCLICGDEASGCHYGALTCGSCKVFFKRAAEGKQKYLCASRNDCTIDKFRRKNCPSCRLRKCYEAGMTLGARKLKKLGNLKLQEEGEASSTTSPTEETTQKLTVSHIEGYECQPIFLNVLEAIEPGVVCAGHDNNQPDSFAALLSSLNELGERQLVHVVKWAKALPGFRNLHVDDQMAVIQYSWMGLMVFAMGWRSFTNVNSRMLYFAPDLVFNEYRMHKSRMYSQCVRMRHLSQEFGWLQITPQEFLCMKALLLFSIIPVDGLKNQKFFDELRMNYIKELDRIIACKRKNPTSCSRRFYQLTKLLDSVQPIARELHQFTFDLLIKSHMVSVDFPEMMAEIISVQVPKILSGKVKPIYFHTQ

As for `Nc1ncn([C@@H]2O[C@H](CO)[C@@H](O)[C@H]2O)c(=O)n1`, the Potency in [1] was 1.88 µM (active) and 1.54 µM (active); in experiment [2], 841 nM (active) and 386 nM (active); in experiment [6], 5.96 µM (active) and 2.73 µM (active); in [7], 5.31 µM (active) and 9.69 µM (active). For the same compound, the outcome in [3] was inactive. Further, the Potency result in experiment [4] and in experiment [5] was “inactive” throughout.
For the compound `CCCCNS(=O)(=O)c1ccccc1`, the Potency result in experiment [8], in experiment [1], in experiment [2], in experiment [9], in [5] and in experiment [7] was “inactive” each time.
Regarding `CN(C)CCC=C1c2ccccc2CCc2ccccc21`, the Potency entry in experiment [8] and in experiment [9] was “inactive” in each case. In addition, the Potency in [1] is 9.44 µM (active) and 54.5 µM (active); in [2], 13.3 µM (active) and 54.5 µM (active); in [7], 23.7 µM (active) and 5.45 µM (active) and 24.3 µM (active).
Take `CN(C)C(=N)N=C(N)N`: the Potency result in experiment [8], in experiment [9] and in experiment [7] was “inactive” throughout.
Take `Cc1ccc(C(=O)c2cc(O)c(O)c([N+](=O)[O-])c2)cc1`: the Potency in [2] was 48.6 µM (active). For the same compound, the Potency entry in experiment [9] is “inactive”.
On to `CCCCCCCCCC(=O)OC`, for which the Potency result in experiment [8], in [1], in experiment [2], in experiment [9] and in experiment [7] was “inactive” throughout.
With `COC(=O)C1=C(C)NC(C)=C(C(=O)OCCN(C)Cc2ccccc2)C1c1cccc([N+](=O)[O-])c1` (stereo not drawn), the Potency entry in experiment [8] is “inactive”. Further, the Potency is 9.44 µM (active) and 19.2 µM (active) in experiment [1]; 10.6 µM (active) and 19.2 µM (active) in experiment [2]; 48.7 µM (active) in experiment [9]; 13.3 µM (active) and 19.2 µM (active) in experiment [7].
For the compound `CC(C(=O)O)c1cccc(C(=O)c2ccccc2)c1` (stereo not drawn), the Potency entry in [8], in experiment [1], in [2], in [9], in experiment [5] and in experiment [7] was “inactive” throughout.
With `COc1cccc2c1C(=O)c1c(O)c3c(c(O)c1C2=O)C[C@@](O)(C(=O)CO)C[C@@H]3O[C@H]1C[C@H](N)[C@H](O)[C@H](C)O1`, the Potency result is “inactive and 66.8 nM (active) and 24.3 nM (active)” in [1]; “inactive and 84.1 nM (active) and 9.7 nM (active)” in experiment [10]; “inactive and 10.6 nM (active) and 3.1 nM (active)” in [2]. Moreover, in experiment [9], the Potency result is “inactive”.
Turning to `Nc1ccccc1N`, the Potency result in [8], in [9] and in [7] was “inactive” in each case. Besides, the Potency in experiment [1] is 3.86 µM (active); in experiment [2] it was 62.6 µM (active) and 9.15 µM (active).
As for `CCC(C)c1ccccc1O` (stereo not drawn), the Potency entry in experiment [8], in experiment [1], in experiment [2], in [9], in [5] and in [7] was “inactive” in each case.
In the case of `O=C=Nc1ccc(Cc2ccc(N=C=O)cc2)cc1`, the Potency result in [8], in experiment [2], in experiment [9], in experiment [5] and in [7] was “inactive” throughout. The Potency in experiment [1] was 21.3 µM (active) and inactive.
On to `O=C(COc1ccc(Cl)cc1)N1CCN(Cc2ccc3c(c2)OCO3)CC1`, for which the Potency entry in [8], in experiment [9] and in [7] was “inactive” in each case. Moreover, the Potency was 29.8 µM (active) in experiment [1] and 48.6 µM (active) in experiment [2].
As to `CCC(C)OC(=O)c1ccc(O)cc1` (stereo not drawn), the Potency entry in experiment [8], in [10], in experiment [9], in experiment [5] and in experiment [7] was “inactive” throughout.
Consider `O=C(OCc1ccccc1)c1ccccc1O`, for which the Potency entry in experiment [8], in experiment [9], in [5] and in experiment [7] was “inactive” each time.
Consider `CC(=O)CC/C=C(\C)CCC=C(C)C`, for which the Potency entry in [8], in experiment [1], in [2], in [9] and in experiment [7] was “inactive” each time.
Consider `O=C1OC2(c3cc(Br)c(O)c(Br)c3Oc3c2cc(Br)c(O)c3Br)c2c(Cl)c(Cl)c(Cl)c(Cl)c21`, for which the Potency result in experiment [10], in experiment [2] and in [9] was “inactive” throughout. Besides, the Potency in experiment [5] was 4.33 µM (active) and 37.1 µM (active); in [7], 24.4 µM (active) and 41.6 µM (active).
`O=C(/C=C/C=C/c1ccc2c(c1)OCO2)N1CCCCC1`: the Potency entry in experiment [8], in experiment [9] and in experiment [7] was “inactive” in each case. Also, the Potency in [2] is 61.3 µM (active).
